Experimental data from PubChem BioAssay AID1578 (Sanford-Burnham Center for Chemical Genomics, 2009).
About 3,000 (1%) of roughly 290,000 compounds were called active. No stated cut-off is given here; in the data, active means inhibition mostly above about 36% (no sharp cut-off); inactive means mostly below about 34%. Only a selection was taken, and actives are over-represented in it overall.

assay: NOD1 signaling inhibitors, primary screen, cell-based, luminescence, uHTS (AID 1578); details: NOD1-driven NF-kB luciferase reporter cells, at 4 µM, stronger effect = higher value;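 further: HEK-293T reporter cells stimulated with the NOD1 agonist gamma-tri-DAP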

Row | Structure (SMILES) | inhibition
1 | COc1cc(CNCCC2CCOC(C)(C)C2)ccc1O (stereo unspecified) | 12.4% (inactive)
2 | C=C(C)CNC(=O)c1ccc(OC2CCN(S(=O)(=O)N(C)C)CC2)cc1 | -27.4% (inactive)
3 | COc1ccc(NCCC(O)c2ccc(Cl)cc2)cc1 (stereo unspecified) | -11.5% (inactive)
4 | COc1ccc(C(=O)N/N=C/c2ccc(OC)c(COc3ccc(F)cc3F)c2)cc1 | 38.8% (inactive)
5 | Cc1c(CCOC(=O)c2cc([N+](=O)[O-])cc([N+](=O)[O-])c2)sc[n+]1CC(=O)c1ccc(Br)cc1 | 49.3% (active)
6 | Cc1csc(CN(C)C(=O)CC2C(=O)NCCN2Cc2ccc(F)cc2Cl)n1 (stereo unspecified) | -11.4% (inactive)
7 | Cc1ccc(NC(=O)c2cc(-n3cnnc3)ccc2Cl)cc1 | -21.5% (inactive)
8 | Cc1cc(C)n(C(=O)c2ccc(C)c(Br)c2)n1 | -2.6% (inactive)
9 | COC(=O)COc1cccc2c(=O)n(CC(=O)NCCc3ccccc3)ccc12 | -38.1% (inactive)
10 | COc1ccc(C(=O)N2CCCC(C(=O)N3CCN(c4ccccc4)CC3)C2)cc1 (stereo unspecified) | 2.5% (inactive)
11 | Fc1cccc(Cl)c1CNC(c1ccccc1)c1ccccc1 | 9.2% (inactive)
12 | Cc1ccc(C)c(Sc2ccc(NC(=O)CCl)cc2)c1 | 19.3% (inactive)
13 | O=C(c1ccco1)N1CCN(c2ncnc3c2nnn3Cc2ccccc2Cl)CC1 | 11.1% (inactive)
14 | N#C/C(=C\C=C\c1ccccc1[N+](=O)[O-])C(=O)NCc1ccccc1 | 97.3% (active)
15 | COc1ccc(-n2c(-c3ccc(Br)cc3)c[n+]3c2CCc2ccccc2-3)cc1 | 13.3% (inactive)
16 | Cc1ccc(CNC(=O)CCS(=O)(=O)Cc2ccc(C)cc2)cc1 | 15.8% (inactive)
17 | N#Cc1c(Sc2ncc(C(F)(F)F)cc2Cl)nsc1C/C=N\OCc1c(F)cccc1Cl | 23.5% (inactive)
18 | Cc1cc(-c2ccc(C)c(S(=O)(=O)NCc3cccc(Br)c3)c2)on1 | -20.4% (inactive)
19 | COCCNC(=O)CCCCCN1C(=O)CCC1=O | 48.6% (active)
20 | NNC(=O)c1csc(Cc2c(Cl)sc3ccc(Cl)cc23)n1 | 11.9% (inactive)
21 | Cc1ccc(-n2c(SCc3ccc(C#N)cc3)nnc2-c2ccccn2)cc1 | 2.2% (inactive)

Row | Structure (SMILES) | inhibition
22 | O=C(NC(N1CCOCC1)C(Cl)(Cl)Cl)c1ccc(F)cc1 (stereo unspecified) | -23.2% (inactive)
23 | Cc1nn(Cc2ccc(C(=O)N3CCN(C(=O)c4ccco4)CC3)o2)c(C)c1[N+](=O)[O-] | -22.1% (inactive)
24 | Cc1ccc(NC(=O)c2ccccc2N(C)S(=O)(=O)c2ccccc2)c(C)c1 | -8.8% (inactive)
25 | Cc1ccccc1S(=O)(=O)Cc1ccc(C(=O)NCCCN2CCN(C)CC2)o1 | -8.5% (inactive)
26 | Cc1cc(C(=O)CSc2nnc(-c3ccco3)o2)c(C)n1Cc1ccco1 | 3.1% (inactive)
27 | O=C(O)c1ccc(/C=C2\CCCc3c2nc2ccccc2c3C(=O)O)cc1 | -24% (inactive)
28 | O=S1(=O)CCOCCCN1Cc1cccc(C(F)(F)F)c1 | 56.8% (active)
29 | COc1ccc2[nH]c3c(c2c1)CC(C)NC3=O (stereo unspecified) | 87% (active)
30 | O=[N+]([O-])c1ccccc1S(=O)(=O)c1ccccc1 | -2.8% (inactive)
31 | CSc1ccc(/C=N/Nc2cccc(C(=O)O)c2)cc1 | 83.8% (active)
32 | O=C(CN1CCCCC1)N1c2ccccc2CCc2ccccc21 | 7.5% (inactive)
33 | COc1ccc(-n2c(-c3ccc(Cl)cc3)c[n+]3c2CCc2ccccc2-3)cc1 | 20.5% (inactive)
34 | CSc1cccc(NS(=O)(=O)c2ccccc2)c1 | -20.4% (inactive)
35 | Cc1nc2ccccc2c2oc(C(=O)NCc3ccc4c(c3)OCO4)cc12 | 38.5% (inactive)
36 | O=C(Cc1ccc([N+](=O)[O-])cc1)NCc1ccc2c(c1)OCO2 | -15.5% (inactive)
37 | COc1ccc2[nH]c(C(=O)Nc3ncc(C)cc3Br)cc2c1 | 1.8% (inactive)
38 | CNC(=S)Nc1cc(S(=O)(=O)Nc2cc(Cl)ccc2Cl)ccc1N1CCCC1 | 2.1% (inactive)
39 | CC(=O)c1ccc(NC(=O)Nc2ccc3c(c2)nc(C)n3C)cc1 | -18.8% (inactive)
40 | O=C(CSc1cccc2cccnc12)N/N=C/c1cccc(O)c1 | -22% (inactive)
41 | CCN(CC)C(=S)SC1CCCCN(C(=O)c2ccc(F)cc2)C1=O (stereo unspecified) | -8% (inactive)
42 | COC(=O)c1c(NC(=O)C(C)C)sc(C(=O)N2CCOCC2)c1C | 5.6% (inactive)

Row | Structure (SMILES) | inhibition
43 | Cc1ccc(Sc2cc(NCCCO)c([N+](=O)[O-])c3nonc23)cc1 | 2.1% (inactive)
44 | CC1CCN(c2nc(-c3ccccc3)c(C#N)c(=O)[nH]2)CC1 | 34.5% (inactive)
45 | COc1cc(NS(=O)(=O)c2ccc(NC(=S)NC(=O)c3sc4cc(F)ccc4c3Cl)cc2)nc(OC)n1 | 47.7% (inactive)
46 | CCc1c(C)c(C#N)c2[nH]c3ccccc3n2c1=S | 1.4% (inactive)
47 | COc1ccc(/C(C)=N/NC(=O)c2nnn(-c3nonc3N)c2CN(C)c2ccccc2)cc1 | -7.2% (inactive)
48 | Nc1ncnc(NCc2ccccc2)c1[N+](=O)[O-] | 37.6% (inactive)
49 | Cc1c(NC(N)=O)c(=O)n(-c2ccccc2)n1C | 54.9% (active)
50 | O=C(NCc1ccncc1)c1ccc(Oc2ccccc2)cc1 | 18.9% (inactive)
51 | Cc1ccc(S(=O)(=O)NC(=NC(C)C)c2ccccc2)cc1 | -28.2% (inactive)
52 | Cc1ccc(N=Cc2sc(O)c3ccccc23)cc1 | -36.5% (inactive)
53 | COc1cc(S(=O)(=O)n2nc(C)cc2C)ccc1Cl | -30.9% (inactive)
54 | COc1cc(OC)cc(C(=O)OCCCOC(=O)c2cc(OC)cc(OC)c2)c1 | -7.2% (inactive)
55 | COc1ccc(/C=N/NC(N)=S)cc1 | -8.2% (inactive)
56 | Cn1cc(C(=O)NS(=O)(=O)Nc2ccc(Br)cn2)c2ccccc21 | -29% (inactive)
57 | NC(=S)N/N=C/c1coc2ccc(Cl)cc2c1=O | 9.6% (inactive)
58 | CC(C)(C)c1ccc(-c2cc(-c3ccccc3O)[nH]n2)cc1 | 25.5% (inactive)
59 | CC(C)OC(=O)CSc1nc2c(cc1C#N)CCCCC2 | 111% (active)
60 | O=S(=O)(c1ccc(Cl)c(Cl)c1)c1snnc1-c1ccccc1 | 77.3% (active)
61 | Cc1cc(Sc2nnc(/N=C/N(C)C)s2)c2ccccc2n1 | 46.4% (active)
